From PubChem
Many of the other results were omitted from the sample, so hits are more common in it than they were.
D1 mod: allosterically modulates the human D1 dopamine receptor; HEK293 D1, CRE-luciferase, dopamine EC30 potentiation; actives deviate in either direction; B-score at 10 µM; 58,000 compounds, 5.9% hits; AID 641;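 active = luminescence count or its row- and column-corrected plate score outside the 99.7% band of the plate's sample wells, on either side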
JNK3 blocker: blocks human JNK3 kinase activity; purified JNK3 kinase activity, HTS; inhibition, % at 8 µM; P53779; 60,000 compounds, 0.61% hits; AID 746; in the data active = inhibition above about 17%;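 also: 0% = DMSO and 100% = reference inhibitor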
Target sequence (P53779 whole entry, looked up): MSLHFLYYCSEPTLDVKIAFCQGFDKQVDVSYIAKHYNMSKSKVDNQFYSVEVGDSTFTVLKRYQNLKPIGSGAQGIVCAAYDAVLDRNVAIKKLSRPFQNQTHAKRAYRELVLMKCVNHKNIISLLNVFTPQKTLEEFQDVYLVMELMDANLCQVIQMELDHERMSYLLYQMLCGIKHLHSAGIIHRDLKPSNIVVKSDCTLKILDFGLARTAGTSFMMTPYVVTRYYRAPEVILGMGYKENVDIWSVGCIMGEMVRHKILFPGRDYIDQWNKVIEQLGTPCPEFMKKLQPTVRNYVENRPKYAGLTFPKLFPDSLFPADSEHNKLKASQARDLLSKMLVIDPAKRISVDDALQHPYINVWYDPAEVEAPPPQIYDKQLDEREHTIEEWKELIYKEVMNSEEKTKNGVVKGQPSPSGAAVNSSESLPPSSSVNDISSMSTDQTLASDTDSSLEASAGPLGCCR
ROCK2 blocker: ROCK2 (human) kinase inhibition | purified ROCK2, Kinase-Glo ATP depletion luminescence | inhibition, % at 6 µM | 60,000 compounds, 0.35% hits | AID 604;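 active = inhibition above the screen-wide mean inhibition plus 3 SD, cut at about 18% in these data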;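 also: plate controls were DMSO wells for no effect and Y-27632 control wells after no-enzyme background subtraction for full effect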
hDAT+cocaine: modulates human dopamine transporter uptake under cocaine | Q01959 | LLC-PK1 hDAT cells, [14C]-dopamine uptake with cocaine IC80; actives deviate in either direction | B-score at 10 µM | 110,000 compounds, 1.3% hits;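 active = Z score or B-score, a plate-position-corrected score, falls beyond the plate's 99.7% confidence bounds, in either direction; inactive = both scores lie inside the 99.7% bounds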;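 also: scored against the spread of the other compound wells on the same plate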
PKA kinase inh: inhibitors of human protein kinase A | P17612 | PKA Kemptide phosphorylation, Kinase-Glo ATP luminescence | inhibition, % at 6 µM | 65,000 compounds, 0.1% hits;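 active = inhibition above the screen-wide mean inhibition plus 3 SD, cut at about 21% in these data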
Active calls of the source: *.

O=C(N/C(=C\c1cccc([N+](=O)[O-])c1)C(=O)N1CCCCC1)c1cccs1 was read as hDAT+cocaine -0.00019.
Screening C=C1CCC(C)C(C)(CCC2=CCOC2=O)C/C=C\C=C/1C(=O)O (configuration not stated) returned hDAT+cocaine 0.95.
For COc1ccc(C(=O)c2c[nH]c3ccccc23)cc1 the results were D1 mod -2.2* and hDAT+cocaine 0.33.
`O=C(/C=C/c1ccccc1)NC(NC(=S)Nc1cccc(Cl)c1)C(Cl)(Cl)Cl` (configuration not stated) gave hDAT+cocaine -7.3*.
N#Cc1c(NC(=O)c2nc3ncccn3n2)sc2c1CCCCC2 was read as D1 mod -4.3*, JNK3 blocker 0, ROCK2 blocker -3, hDAT+cocaine 0.55 and PKA kinase inh 4.
`O=C(CCCc1ccccc1)NCCN1CCOCC1` gave D1 mod 0.11, JNK3 blocker -4, ROCK2 blocker 7, hDAT+cocaine -0.64 and PKA kinase inh 10.
Cc1ccccc1-c1n[nH]c(=S)o1 was read as D1 mod -0.13, JNK3 blocker 27*, ROCK2 blocker 1, hDAT+cocaine -1 and PKA kinase inh -7.
`CN(C)/C=C(\C#N)C(=O)Nc1ccc(F)cc1` gave hDAT+cocaine -2.2*.
For CCCCCCCC(=O)NC(Nc1ccc(S(N)(=O)=O)cc1)C(Cl)(Cl)Cl (configuration not stated) the results were hDAT+cocaine -8.3*.
For COc1ccc(CNC(=O)CCCCCn2c(SCC#N)nc3cc4c(cc3c2=O)OCO4)cc1 the results were D1 mod 0.88, hDAT+cocaine 0.49 and PKA kinase inh 5.
`Nc1ncnc(Nc2cccc(C(F)(F)F)c2)n1` gave hDAT+cocaine 0.69.
`CCCCN1C2=NCCCN2c2cc(C)c(C)cc21` gave D1 mod -3.4*, JNK3 blocker -2, ROCK2 blocker 5 and PKA kinase inh 11.
COC(=O)c1ccc(NC(=O)CN(Cc2ccc(Cl)cc2)S(C)(=O)=O)cc1 was read as hDAT+cocaine 1.1.
`COc1cccc(C2=NOC(C(=O)Nc3cc(OC)c(OC)c(OC)c3)C2)c1` (configuration not stated) gave D1 mod 0.7, JNK3 blocker 81*, ROCK2 blocker -2, hDAT+cocaine 2.4 and PKA kinase inh 0.
Screening C=CCN1C(=O)C(Cc2ccc(OC)cc2)S/C1=N\N=C\c1cccs1 (configuration not stated) returned hDAT+cocaine 3*.
Screening Cc1cc(C)nc(SCc2nnc(SCC(=O)Nc3nc(-c4ccccc4)cs3)n2C)n1 returned hDAT+cocaine -0.52.
O=C(c1cccc(N2C(=O)C3CC=CCC3C2=O)c1)N1CCCCCC1 (configuration not stated) was read as D1 mod 0.2, JNK3 blocker -8, ROCK2 blocker 5, hDAT+cocaine -8.8* and PKA kinase inh 16.
Screening CCC(C)C(NC(=O)c1ccccc1NC(=O)c1ccco1)C(=O)NC1CCCCC1 (configuration not stated) returned D1 mod 0.81, JNK3 blocker 9, ROCK2 blocker 1, hDAT+cocaine -0.058 and PKA kinase inh 8.
Screening O=S(=O)(NC1CCCCC1NCc1ccco1)c1ccc(Cl)cc1 (configuration not stated) returned D1 mod -2.3*, JNK3 blocker 4, ROCK2 blocker 4, hDAT+cocaine -1.4 and PKA kinase inh 10.
O=C(NCc1ccc(Cl)cc1)c1cnccn1 was read as hDAT+cocaine -2.8*.
For COc1cc2[nH]c(=O)n(CCCCCC(=O)N3CCN(c4ccccc4)CC3)c(=O)c2cc1OC the results were hDAT+cocaine 3.5* and PKA kinase inh 1.
C=CCNC(=S)NCC=C was read as hDAT+cocaine 0.17.
Screening Cc1nc(N)sc1-c1csc(Nc2ccccn2)n1 returned D1 mod -6*, JNK3 blocker 2, ROCK2 blocker 1, hDAT+cocaine 4.6* and PKA kinase inh -6.
`CC(=O)Nc1ccc(NC(=O)C(C)n2nc([N+](=O)[O-])c(Br)c2C)cc1` (configuration not stated) gave hDAT+cocaine 1.2.
For Cc1cccc(N2CCN(c3nc4ccc(Cl)cc4n4cnnc34)CC2)c1C the results were D1 mod -0.44, JNK3 blocker 10, ROCK2 blocker 2, hDAT+cocaine 0.8 and PKA kinase inh -2.
`Cc1cn(S(=O)(=O)c2ccc(Br)c3ccccc23)cn1` gave D1 mod 0.45, JNK3 blocker 40*, ROCK2 blocker 4, hDAT+cocaine -0.83 and PKA kinase inh 5.
N#Cc1c(/N=C/c2cccs2)sc2c1CCC2 was read as D1 mod 0.52, JNK3 blocker -9, ROCK2 blocker 9, hDAT+cocaine 1.1 and PKA kinase inh 16.
Screening CN(C)/C=C1\C(=O)c2ccc(N(C)C)nc2CC1c1ccccc1 (configuration not stated) returned D1 mod 2.3, JNK3 blocker 11, ROCK2 blocker 0 and PKA kinase inh 5.
For COc1ccc(C(=O)N2CCCC(c3nc(-c4ccc(OC)c(OC)c4)no3)C2)c(OC)c1 (configuration not stated) the results were JNK3 blocker 2, ROCK2 blocker 0, hDAT+cocaine -0.015 and PKA kinase inh -1.
Screening c1ccc(-c2noc(-c3cccnc3)n2)nc1 returned D1 mod -4.1*, JNK3 blocker 4, ROCK2 blocker -38, hDAT+cocaine 0.008 and PKA kinase inh -10.
N=c1c2c(n(Cc3ccccc3)c3c1CCC3)CCC2 was read as D1 mod -1.9, JNK3 blocker 6, ROCK2 blocker 1, hDAT+cocaine -4.2* and PKA kinase inh 10.
`CCN(CC)C(=O)Oc1ccc2c(=O)c(-c3ccc(OC)cc3)c(C)oc2c1` gave D1 mod 0.38, JNK3 blocker 1, ROCK2 blocker 4, hDAT+cocaine 3.2* and PKA kinase inh 9.
Screening COc1ccc(OC)c(Nc2nc(N)nc(-c3cc4ccccc4o3)n2)c1 returned D1 mod -0.14, JNK3 blocker 32*, ROCK2 blocker 4, hDAT+cocaine 0.22 and PKA kinase inh 2.
Screening C=CCn1c(NCCc2ccccc2)nc2c1c(=O)n(C)c(=O)n2C returned D1 mod -1.5, JNK3 blocker 0, ROCK2 blocker 1, hDAT+cocaine 0.31 and PKA kinase inh -2.
For O=C(CCCc1ccccc1)N1CCc2ccccc21 the results were D1 mod -2.8 and hDAT+cocaine 0.73.
For O=[N+]([O-])c1ccc(O)c(-c2nc(-c3ccccc3)c(-c3cccs3)[nH]2)c1 the results were hDAT+cocaine -0.7.
